# Most compounds without a hit are left out; they make up all but 2.1% or so of the library.
# CF NFkB block – inhibitors of cystic fibrosis induced NF-kB | KKLEB NF-kB-GFP reporter, PAF-induced, GFP fluorescence overnight | inhibition, % at 5 µM | 360,000 compounds, 0.86% hits | AID 588850;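 active = at least 50% inhibition at 5 µM, scaled per plate between neutral and stimulator controls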;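 note: PAF is a Pseudomonas aeruginosa culture filtrate used as stimulus; plate controls were PAF-stimulated DMSO wells for no effect and unstimulated DMSO wells for full effect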
# PAX8 inh HTS – PAX8 transcriptional activity inhibition; 360,000 compounds, 1.2% hits; RMG-I TPO-luciferase reporter, SteadyGlo, 24 h; inhibition, % at 12.6 µM;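 active = mean replicate inhibition at least 60% with every replicate also reaching 60%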;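 note: luciferase light reporting Pax8 driven TPO promoter activity; plate controls were median of neutral control wells for no effect and mitoxantrone controls for full effect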
# EWS-Fli block – blocks EWS/Fli oncoprotein-driven transcription; AID 651661; 350,000 compounds, 0.67% hits; A673 NR0B1-luciferase reporter, viability-normalised; inhibition, % at 12.6 µM;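 active = mean inhibition of at least 50% after viability correction, with every replicate also passing that limit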;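 note: firefly luciferase signal divided by Alamar Blue viability fluorescence both relative to DMSO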
# KKLEB cytotox – counter-screen for CF NF-kB inhibitors: cytotoxicity. KKLEB CF airway cells viability, ATPlite luminescence, overnight; hits give low values; cells stimulated with P. aeruginosa culture filtrate. activity change (cytotoxicity), % at 5 µM. 360,000 compounds, 0.36% hits. AID 602141;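 active = corrected activity change at or below -50% at 5 µM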
# HIF-2a block – inhibitors of HIF-2a. 360,000 compounds, 0.72% hits. 786-0 RCC cells HIF-2a reporter, luciferase luminescence, overnight. inhibition, % at 18.8 µM;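 active = inhibition of the luminescence signal of 40% or more relative to plate controls, in a single-dose primary screen at 18.75 µM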
# * hit, by the source's call; nt = no result given.
SMILES,CF NFkB block,PAX8 inh HTS,EWS-Fli block,KKLEB cytotox,HIF-2a block
C[C@@H]1CN([C@@H](C)CO)C(=O)c2cccc(NS(=O)(=O)c3ccc(Cl)cc3)c2O[C@@H]1CN(C)Cc1ccc(-c2ccccc2)cc1,nt,65*,16,nt,nt
O=C(CCc1ccc(S(=O)(=O)NCc2ccccc2)cc1)NCc1ccco1,-12,157*,-14,2,16
CCc1cnc(N2[C@H](C#N)[C@H](c3ccc(C#CCC4CCCC4)cc3)[C@@H]2CO)s1,nt,21,-16,nt,nt
O=C(NCC1CC1)[C@@H]1[C@@H](CO)[C@@H]2Cn3c(ccc(-c4ccccc4F)c3=O)[C@H]1N2Cc1cccnc1,nt,nt,2,nt,nt
CCOC(=O)c1cnn(CCOC(=O)c2cccc(F)c2)c1NC(=O)c1cccc(F)c1,12,110*,-5,0,4
CCn1c2ccccc2c2nc3cc(C(=O)O)ccc3nc21,24,-6,-20,-63*,-69
CC(C)CC#Cc1ccc2c(c1)O[C@H](CN(C)Cc1ccc3c(c1)OCO3)[C@@H](C)CN([C@H](C)CO)S2(=O)=O,nt,nt,23,nt,nt
O=C1c2cccc(NCCCNCCO)c2C(=O)c2cccc(NCCCNCCO)c21,-34,57,13,-4,48*
COc1cc2c(cc1NC(=O)COC(=O)C(CCSC)NC(=O)c1ccccc1Cl)oc1ccccc12 (stereo not given),-24,62*,-67,19,-102
C[C@@H]1CCCCO[C@@H](CN(C)CC2CCCCC2)[C@@H](C)CN([C@H](C)CO)C(=O)c2cc(NC(=O)Nc3ccccc3)ccc2O1,nt,-2,3,nt,nt
CC1(C(=O)NCc2ccccc2)Cc2c(-c3ccc4c(c3)OCO4)ccnc2O1 (stereo not given),32,45,37,-8,29
C[C@@H]1CN([C@@H](C)CO)C(=O)c2cccc(NS(=O)(=O)c3ccc(F)cc3)c2O[C@H]1CN(C)C(=O)Nc1cccc2ccccc12,nt,nt,-6,nt,nt
O=C(NCCc1ccccc1)C1Cc2c(-c3ccc4c(c3)OCO4)ccnc2O1 (stereo not given),9,6,-4,-10,20
C[C@@H]1CCCCO[C@H](CN(C)Cc2ccc(Cl)c(Cl)c2)[C@@H](C)CN([C@@H](C)CO)C(=O)c2cc(NC(=O)Nc3ccc(F)cc3)ccc2O1,nt,89*,3,nt,nt
O=C(C[C@@H]1C[C@H]2c3cc(NC(=O)c4cccnc4)ccc3O[C@H]2[C@@H](CO)O1)NCc1ccncc1,nt,nt,-5,nt,nt
CC(=O)c1cc(NC(=O)c2cccc(C(F)(F)F)c2)c(=O)oc1C,6,89*,45,4,-10
CC(C)C[C@H](NC(=O)c1nc[nH]c1C(=O)N[C@@H](CCCCNC(=O)OC(C)(C)C)C(=O)OC(C)(C)C)C(=O)OC(C)(C)C,-15,102*,37,4,21
C[C@@H]1CN([C@@H](C)CO)C(=O)c2cc(NC(=O)c3ccncc3)ccc2O[C@@H](C)CCCCO[C@@H]1CN(C)C(=O)Nc1ccc(C(F)(F)F)cc1,nt,nt,-7,nt,nt
COc1ccc(CN2C[C@H](O)COC[C@H]3O[C@@H](CC(=O)NCCN4CCCC4)CC[C@@H]32)cc1,nt,13,-3,nt,nt
C[C@H]1CN([C@@H](C)CO)C(=O)c2cc(NC(=O)CCN3CCOCC3)ccc2O[C@@H]1CN(C)Cc1ccncc1,nt,2,nt,nt,nt
Cc1sc2ncnc(SCC(=O)N3CCC(c4noc5ccc(F)cc45)CC3)c2c1C,-3,nt,nt,-11,-1
CN(C)c1ccc(C=c2c3ccccc3n3c2cc(-c2ccc(Cl)cc2)[n+]3C)cc1,-112,78*,9,-2,-56
O=C(Nc1cc(Cl)ccc1-n1cncn1)c1ccc([N+](=O)[O-])o1,-3,63*,37,-9,15
N#CC1=C(N)Oc2cc(N)ccc2C1c1ccccc1F (stereo not given),26,39,55*,-17,18
Cc1ccc(NNC(=O)C(O)(c2cccc(C(F)(F)F)c2)c2cccc(C(F)(F)F)c2)cc1,-14,17,-4,6,6
COc1cc(C(=O)OCC(=O)Nc2cc(C)on2)ccc1OCc1ccccc1Cl,-2,nt,nt,-4,-87
Cc1ccc(S(=O)(=O)Nc2ccc3c(c2)C(=O)N([C@H](C)CO)C[C@@H](C)[C@@H](CN(C)S(=O)(=O)c2ccc(C)cc2)OCCCC[C@H](C)O3)cc1,nt,-27,6,nt,nt

# Source: PubChem (several laboratories)
